Assay results as given in ChEMBL document CHEMBL3988442, “University of Dundee, Small-Polar-MMV Screening Library” (2021).
For some assays here: Potency and affinity values are given separately.

How the values were obtained:
Parameters in all cases: scale not given: direction of the effect not stated beside the values
[1] = biological target: Protein translocase subunit SecA (Escherichia coli (strain K12)) (UniProt P10408); test: Assay to Identify E. coli SecA ATPase Inhibitors; assay type: functional; conditions: 30 µM
Chain of Protein translocase subunit SecA (Escherichia coli (strain K12)) (P10408 whole entry): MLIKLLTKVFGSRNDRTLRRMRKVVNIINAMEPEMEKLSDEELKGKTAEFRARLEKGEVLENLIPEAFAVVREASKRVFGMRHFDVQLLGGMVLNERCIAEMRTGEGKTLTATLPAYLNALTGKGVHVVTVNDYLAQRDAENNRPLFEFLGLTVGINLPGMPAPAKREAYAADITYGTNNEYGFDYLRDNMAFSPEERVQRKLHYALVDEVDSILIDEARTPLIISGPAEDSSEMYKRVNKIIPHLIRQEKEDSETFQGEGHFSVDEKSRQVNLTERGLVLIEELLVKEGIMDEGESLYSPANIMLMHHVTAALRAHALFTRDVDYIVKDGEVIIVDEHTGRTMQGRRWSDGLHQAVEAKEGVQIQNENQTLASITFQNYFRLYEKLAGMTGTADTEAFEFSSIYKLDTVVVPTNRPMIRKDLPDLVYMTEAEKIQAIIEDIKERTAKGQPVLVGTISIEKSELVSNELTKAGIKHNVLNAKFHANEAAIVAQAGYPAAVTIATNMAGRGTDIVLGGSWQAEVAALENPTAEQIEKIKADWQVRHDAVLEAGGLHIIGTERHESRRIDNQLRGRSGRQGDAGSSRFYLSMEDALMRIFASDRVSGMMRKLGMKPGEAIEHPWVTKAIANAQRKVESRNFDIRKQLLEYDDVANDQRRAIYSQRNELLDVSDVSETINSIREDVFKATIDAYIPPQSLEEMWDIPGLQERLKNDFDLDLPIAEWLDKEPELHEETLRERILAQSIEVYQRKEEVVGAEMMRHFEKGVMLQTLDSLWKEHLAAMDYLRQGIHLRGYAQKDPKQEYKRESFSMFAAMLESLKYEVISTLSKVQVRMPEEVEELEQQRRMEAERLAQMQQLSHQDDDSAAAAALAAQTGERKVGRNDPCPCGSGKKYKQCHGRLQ

[2] = biological target: T1, Ubiquitin-activating enzyme e1, putative (Leishmania donovani (strain BPK282A1)) (UniProt E9BSI1); test: Leishmania donovani Ubiquitin Activating Enzyme (LdE1); assay type: functional; conditions: 30 µM
T1 sequence (whole entry): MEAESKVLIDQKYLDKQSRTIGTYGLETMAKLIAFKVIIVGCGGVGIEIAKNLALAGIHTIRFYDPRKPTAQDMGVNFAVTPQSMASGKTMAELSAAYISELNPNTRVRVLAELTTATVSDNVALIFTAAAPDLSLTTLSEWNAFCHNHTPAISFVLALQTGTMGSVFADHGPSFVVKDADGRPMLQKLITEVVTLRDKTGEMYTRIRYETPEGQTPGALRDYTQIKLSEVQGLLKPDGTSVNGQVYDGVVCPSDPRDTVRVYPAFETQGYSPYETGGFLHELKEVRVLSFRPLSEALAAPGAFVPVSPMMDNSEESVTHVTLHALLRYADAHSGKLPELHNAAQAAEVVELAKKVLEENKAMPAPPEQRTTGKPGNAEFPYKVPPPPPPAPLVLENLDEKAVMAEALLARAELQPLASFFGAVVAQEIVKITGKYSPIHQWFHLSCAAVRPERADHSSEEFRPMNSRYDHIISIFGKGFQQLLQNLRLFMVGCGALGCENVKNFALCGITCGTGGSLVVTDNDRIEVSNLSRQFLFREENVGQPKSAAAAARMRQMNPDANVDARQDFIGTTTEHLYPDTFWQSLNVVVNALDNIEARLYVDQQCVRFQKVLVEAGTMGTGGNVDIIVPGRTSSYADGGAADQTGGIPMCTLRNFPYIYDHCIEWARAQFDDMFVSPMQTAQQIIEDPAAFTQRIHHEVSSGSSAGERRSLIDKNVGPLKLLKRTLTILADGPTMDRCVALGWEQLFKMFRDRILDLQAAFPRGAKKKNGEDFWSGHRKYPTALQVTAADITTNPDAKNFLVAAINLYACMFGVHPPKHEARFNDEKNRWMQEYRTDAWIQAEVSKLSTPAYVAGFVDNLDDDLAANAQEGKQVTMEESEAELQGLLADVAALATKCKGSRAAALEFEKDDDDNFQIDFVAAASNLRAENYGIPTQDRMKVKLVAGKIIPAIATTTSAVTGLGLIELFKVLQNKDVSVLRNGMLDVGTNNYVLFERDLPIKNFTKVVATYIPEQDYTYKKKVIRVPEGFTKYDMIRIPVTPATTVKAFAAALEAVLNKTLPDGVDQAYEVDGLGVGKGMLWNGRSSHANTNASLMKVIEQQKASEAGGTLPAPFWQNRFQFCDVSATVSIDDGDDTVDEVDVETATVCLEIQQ

[3] = biological target: Sialic acid-binding Ig-like lectin 9 (Homo sapiens) (UniProt Q9Y336); test: Hs-Siglec9 ALPHAscreen SOP 20170721; conditions: 10 µM
Chain of Sialic acid-binding Ig-like lectin 9 (Homo sapiens) (Q9Y336 whole entry): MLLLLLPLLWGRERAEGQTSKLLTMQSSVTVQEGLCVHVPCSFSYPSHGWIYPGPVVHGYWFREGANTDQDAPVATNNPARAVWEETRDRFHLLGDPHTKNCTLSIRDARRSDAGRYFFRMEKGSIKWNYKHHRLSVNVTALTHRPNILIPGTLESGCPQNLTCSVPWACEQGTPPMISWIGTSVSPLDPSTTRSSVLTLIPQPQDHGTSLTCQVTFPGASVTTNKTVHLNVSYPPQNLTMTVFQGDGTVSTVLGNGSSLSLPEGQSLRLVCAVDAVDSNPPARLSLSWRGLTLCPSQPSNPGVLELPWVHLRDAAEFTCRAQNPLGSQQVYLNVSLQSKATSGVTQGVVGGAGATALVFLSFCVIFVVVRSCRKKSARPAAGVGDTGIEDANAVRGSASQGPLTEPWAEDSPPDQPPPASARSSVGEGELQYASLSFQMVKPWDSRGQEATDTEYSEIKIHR

Trypanosoma cruzi = test: Trypanosoma cruzi phosphomannomutase and mannose-1-phosphate guanylyltransferase assay; assay type: functional; conditions: 10 µM
[4] = biological target: T2, Arginase-2, mitochondrial (Homo sapiens) (UniProt P78540); test: in vitro enzyme assay to detect the production of urea directly proportional to the activity of Arginase II; assay type: functional; conditions: 33.3 µM; further: in the data most compounds retested in dose-response had high values
T2 sequence (whole entry): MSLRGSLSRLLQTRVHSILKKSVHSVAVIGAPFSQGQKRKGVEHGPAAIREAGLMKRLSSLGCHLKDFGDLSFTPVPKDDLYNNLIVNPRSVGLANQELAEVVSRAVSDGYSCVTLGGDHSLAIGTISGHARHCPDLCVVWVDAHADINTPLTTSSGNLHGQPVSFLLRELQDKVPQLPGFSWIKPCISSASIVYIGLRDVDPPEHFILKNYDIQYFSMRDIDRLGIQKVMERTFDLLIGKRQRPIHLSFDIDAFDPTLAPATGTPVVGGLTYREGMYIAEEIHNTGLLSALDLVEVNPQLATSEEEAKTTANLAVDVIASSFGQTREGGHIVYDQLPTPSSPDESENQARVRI

[5] = biological target: T3, Proteasome subunit beta (Trypanosoma cruzi) (UniProt O96673); test: Trypanosoma cruzi proteasome chymotrypsin-like activity (TcProtChymo) assay.; further: in the data most compounds retested in dose-response had high values; assay type: functional; conditions: 9.37 µM
T3 sequence (whole entry): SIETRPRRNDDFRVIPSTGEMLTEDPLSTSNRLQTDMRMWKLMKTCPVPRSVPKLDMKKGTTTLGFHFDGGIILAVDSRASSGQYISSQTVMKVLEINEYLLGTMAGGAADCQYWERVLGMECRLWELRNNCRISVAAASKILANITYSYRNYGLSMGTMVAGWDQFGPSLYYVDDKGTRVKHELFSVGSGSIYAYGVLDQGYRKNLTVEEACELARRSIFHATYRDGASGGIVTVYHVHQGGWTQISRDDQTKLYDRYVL

Homo sapiens = species: Homo sapiens; test: To identify inhibition of the IFN signalling (Jak-Stat) pathway via expression of an eGFP reporter gene under the control of an IFN-stimulated response element (ISRE) containing MxA promoter.; assay type: functional; conditions: 30 µM
[6] = biological target: T4, Tyrosyl-tRNA synthetase, putative (Trypanosoma cruzi (strain CL Brener)) (UniProt Q4DSP6); test: Trypanosoma cruzi tyrosyl tRNA synthetase (TcYRS) _High Tyrosine SOP; assay type: functional; conditions: 30 µM; further: in the data most compounds retested in dose-response had high values
T4 sequence (whole entry): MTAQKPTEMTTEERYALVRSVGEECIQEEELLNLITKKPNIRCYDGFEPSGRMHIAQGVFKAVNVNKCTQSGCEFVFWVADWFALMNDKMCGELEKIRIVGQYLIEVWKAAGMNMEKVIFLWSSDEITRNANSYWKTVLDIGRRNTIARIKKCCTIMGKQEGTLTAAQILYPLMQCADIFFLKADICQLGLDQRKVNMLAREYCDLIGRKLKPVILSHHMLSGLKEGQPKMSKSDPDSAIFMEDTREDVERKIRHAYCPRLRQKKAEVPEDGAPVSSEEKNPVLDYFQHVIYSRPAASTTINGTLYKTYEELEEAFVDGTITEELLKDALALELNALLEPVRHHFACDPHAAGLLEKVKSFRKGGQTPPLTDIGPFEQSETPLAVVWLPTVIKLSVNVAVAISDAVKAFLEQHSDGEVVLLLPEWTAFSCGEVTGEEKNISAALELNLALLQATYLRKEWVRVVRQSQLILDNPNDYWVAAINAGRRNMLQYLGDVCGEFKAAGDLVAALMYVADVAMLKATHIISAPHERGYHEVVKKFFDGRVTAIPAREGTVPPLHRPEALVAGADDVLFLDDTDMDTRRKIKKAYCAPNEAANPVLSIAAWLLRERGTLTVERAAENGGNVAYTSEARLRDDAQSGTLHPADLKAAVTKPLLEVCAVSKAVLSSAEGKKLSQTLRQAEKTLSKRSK

[7] = biological target: T4, Tyrosyl-tRNA synthetase, putative (Trypanosoma cruzi (strain CL Brener)); test: Trypanosoma cruzi tyrosyl tRNA synthetase (TcYRS) SOP; assay type: functional; conditions: 30 µM
[8] = biological target: Chromo domain-containing protein 1 (Saccharomyces cerevisiae (strain ATCC 204508 / S288c) (Baker's yeast)) (UniProt P32657); test: ScCHD-1 Enzyme Inhibition Assay; assay type: functional; conditions: 30 µM; further: in the data most compounds retested in dose-response had high values
Chain of Chromo domain-containing protein 1 (Saccharomyces cerevisiae (strain ATCC 204508 / S288c) (Baker's yeast)) (P32657 whole entry, the tested form may be a part): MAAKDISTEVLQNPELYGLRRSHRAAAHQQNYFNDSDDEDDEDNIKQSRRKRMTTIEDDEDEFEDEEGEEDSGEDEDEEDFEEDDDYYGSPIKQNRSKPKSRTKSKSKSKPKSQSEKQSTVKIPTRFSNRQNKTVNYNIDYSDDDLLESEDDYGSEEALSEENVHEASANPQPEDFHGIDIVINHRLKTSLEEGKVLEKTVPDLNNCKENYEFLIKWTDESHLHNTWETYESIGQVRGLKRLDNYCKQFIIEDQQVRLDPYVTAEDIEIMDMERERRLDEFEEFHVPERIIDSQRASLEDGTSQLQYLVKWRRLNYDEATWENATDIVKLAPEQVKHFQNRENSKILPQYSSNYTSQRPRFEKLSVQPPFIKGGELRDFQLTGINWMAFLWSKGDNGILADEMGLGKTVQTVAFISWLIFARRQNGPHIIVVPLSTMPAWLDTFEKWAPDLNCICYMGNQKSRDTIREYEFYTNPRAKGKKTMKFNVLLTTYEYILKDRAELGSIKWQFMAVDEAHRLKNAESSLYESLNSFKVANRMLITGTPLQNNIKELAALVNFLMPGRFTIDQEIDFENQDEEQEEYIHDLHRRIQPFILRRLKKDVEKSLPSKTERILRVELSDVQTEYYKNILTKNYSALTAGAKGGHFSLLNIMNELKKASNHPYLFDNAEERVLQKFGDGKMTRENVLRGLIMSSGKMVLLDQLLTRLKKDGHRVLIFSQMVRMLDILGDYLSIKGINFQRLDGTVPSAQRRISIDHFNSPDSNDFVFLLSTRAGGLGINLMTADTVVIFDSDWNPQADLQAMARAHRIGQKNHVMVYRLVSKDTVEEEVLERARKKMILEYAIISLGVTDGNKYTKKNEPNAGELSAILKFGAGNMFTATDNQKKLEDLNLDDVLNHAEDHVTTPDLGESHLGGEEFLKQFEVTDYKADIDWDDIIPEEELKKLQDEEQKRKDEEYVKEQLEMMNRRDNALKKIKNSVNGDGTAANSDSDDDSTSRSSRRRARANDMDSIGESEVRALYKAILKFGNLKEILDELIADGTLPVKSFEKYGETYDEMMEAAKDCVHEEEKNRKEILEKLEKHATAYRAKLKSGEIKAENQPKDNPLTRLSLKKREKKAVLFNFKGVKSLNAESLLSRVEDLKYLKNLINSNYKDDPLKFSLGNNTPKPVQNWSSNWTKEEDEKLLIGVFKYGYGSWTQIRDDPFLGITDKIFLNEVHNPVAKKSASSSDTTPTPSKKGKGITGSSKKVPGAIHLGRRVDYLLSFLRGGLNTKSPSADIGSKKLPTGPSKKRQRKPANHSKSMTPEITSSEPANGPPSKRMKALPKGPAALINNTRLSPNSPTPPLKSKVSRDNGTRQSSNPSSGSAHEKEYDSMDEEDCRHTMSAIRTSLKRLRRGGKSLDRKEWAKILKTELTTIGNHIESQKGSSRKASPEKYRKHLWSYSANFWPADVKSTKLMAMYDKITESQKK

Structure (SMILES) | Percent Effect [1] [%] | Percent Effect [2] [%] | Percent Effect [3] [%] | Percent Effect (Trypanosoma cruzi) [%] | Percent Effect [4] [%] | Percent Effect [5] [%] | Percent Effect (Homo sapiens) [%] | Percent Effect [6] [%] | Percent Effect [7] [%] | Percent Effect [8] [%]
Cc1ccn(-c2cccc(C(=O)N3CCCC(n4ccnc4C)C3)c2)n1 (stereo not given) | -0.853 | 7.79 | 11.9 | -9.7 | -3.89 | 8.42 | 26.1 | 5.88 | 9.41 | -1.96
Cc1nc(C)n(CC2CCCN2Cc2nc3ccccc3n2C)n1 (stereo not given) | -5.84 | 10.7 | 7.93 | 1.81 | 3.55 | 17.6 | 8.44 | 1.58 | 12.8 | -12.7
Cc1noc(C)c1CN1CCN(Cc2nccn2C)CC1 | -3.95 | 2.67 | 3.64 | -1.81 | -0.444 | 13.7 | -5.05 | 6.84 | 7.69 | -11.9
Cc1ncc(-c2ccnc(N3CCCCCC3)n2)c(-c2cccnc2)n1 | -0.407 | 10.7 | 0.168 | -8.03 | 3.1 | 8.74 | 21.1 | 1.58 | 12.8 | -11.6
CC(=O)N1C[C@@H](c2ccsc2)[C@@H]2CN(Cc3ccccc3)CC[C@@H]21 | -3.48 | 12 | 0.781 | 1.77 | 0.885 | 12.2 | 12.3 | 10.6 | 7.5 | -25.4
CC(C)C(=O)N1CCC2(CCCN(CCOc3ccccc3)C2)C1 (stereo not given) | -6.57 | 1.3 | -1.94 | -3 | 1.83 | 1.63 | 7.35 | 2.9 | 10 | 11.6
COc1ncc(C2CC(=O)NCc3nc4ccccn4c32)cn1 (stereo not given) | -5.62 | 5.41 | 1.68 | -1.46 | 1.75 | 6.34 | 3.05 | 7.98 | 14.6 | -1.5
CNc1snc(C)c1C(=O)N1CCCC(n2nc(C)cc2C)C1 (stereo not given) | -9.36 | 13.3 | 16.1 | 6.02 | -3.1 | 5.68 | -7.89 | 4.74 | 15.4 | -14.8
